The record followed here is PubChem BioAssay (NCI).

This is part of a sample that, as a whole, favours compounds with a hit. Of some 83,000 tested, about 20% had one in any assay.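 For each line, cells grew in 96-well plates with the test compound present at a single concentration for 48 hours.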 Unmarked numbers belong to inactive results. Activity calls are given as the source filed them. Rule for the calls: active = growth percent below 10; inactive = the rest.

Among the test systems are HCT-15 colon; HT29 colon; SNB-75 CNS; SNB-19 CNS; U251 CNS; PC-3 prostate; SK-MEL-5 melanoma; UACC-62 melanoma; LOX IMVI melanoma; SK-MEL-28 melanoma.
What all share (test): NCI-60 one-dose screen, 48 h (100 = growth as untreated, 0 = no growth, -100 = all killed)
Common to all, as to settings: 10 µM

`COC(=O)[C@]12CC[C@@H](C)[C@H](C)[C@@H]1C1=CC[C@@H]3[C@@]4(C)CC(=O)[C@H](O)[C@@](C)(CO)[C@@H]4C(=O)C[C@@]3(C)[C@]1(C)CC2`: the growth in the assay on HCT-15 colon is -15.1% (active); in the assay with HT29 colon, -25.6% (active); with SNB-75 CNS it was -0.588% (active); in the assay with SNB-19 CNS, 16.6%; in the assay with U251 CNS, -43.5% (active); in the assay with PC-3 prostate, -22.3% (active). In addition, the growth in the assay on SK-MEL-5 melanoma is -80.3% (active); in the assay on UACC-62 melanoma, -57.2% (active); in the assay with LOX IMVI melanoma, -77.9% (active); in the assay with SK-MEL-28 melanoma, 21.8%.

`COc1cc(C2=Nc3c/c(=C\c4c(O)[nH]c5ccc(Cl)cc45)ccc3=N2)cc(OC)c1OC`: the growth with HCT-15 colon was 24.8%; in the assay with HT29 colon it was -73.3% (active); in the assay on SNB-75 CNS, 50.1%; in the assay on SNB-19 CNS it was -30.9% (active); with U251 CNS it was -90.6% (active); in the assay on PC-3 prostate, 21.7%. The growth in the assay on SK-MEL-5 melanoma is -92.2% (active); in the assay with UACC-62 melanoma, 31.8%; with LOX IMVI melanoma, 2.31% (active); in the assay with SK-MEL-28 melanoma, -35.7% (active).

For `COCc1cc2c(cc1Br)OCO2`, the growth in the assay with HCT-15 colon was 100%; with HT29 colon it was 106%; in the assay on SNB-75 CNS, 87.1%; with SNB-19 CNS, 105%; in the assay on U251 CNS, 99.1%; in the assay on PC-3 prostate, 86.8%. Besides, the growth with SK-MEL-5 melanoma was 107%; with UACC-62 melanoma, 100%; in the assay with LOX IMVI melanoma, 95.6%; in the assay on SK-MEL-28 melanoma, 99.1%.

Take `C[C@@H]1N=C(c2ccc(Br)cc2)Nc2nc3ccccn3c2C1=O`: the growth in the assay on HCT-15 colon was 30.7%; in the assay with HT29 colon, 17.5%; in the assay with SNB-75 CNS it was 50.2%; with SNB-19 CNS, 82.6%; with U251 CNS it was 54%; with PC-3 prostate, 63.2%. In addition, the growth in the assay with SK-MEL-5 melanoma was 31.9%; in the assay on UACC-62 melanoma, 49.2%; in the assay on LOX IMVI melanoma, 52.4%; in the assay on SK-MEL-28 melanoma it was 66.2%.

As for `O=C(CSc1nnc(-c2ccc(Cl)cc2)o1)c1ccccc1`, the growth in the assay on HCT-15 colon is 99%; in the assay with HT29 colon it was 96.1%; in the assay on SNB-75 CNS, 98.3%; in the assay with SNB-19 CNS, 101%; in the assay with U251 CNS, 96%; with PC-3 prostate it was 86.9%. The growth in the assay on SK-MEL-5 melanoma was 91.7%; with UACC-62 melanoma, 92.4%; in the assay with LOX IMVI melanoma it was 94.3%; with SK-MEL-28 melanoma it was 102%.

`COc1ccc(C(=O)/C=C/c2cc(-c3ccc4c(c3)OCO4)n[nH]2)cc1OC`: the growth in the assay on HCT-15 colon is 52.1%; in the assay on HT29 colon it was 36.4%; in the assay on SNB-75 CNS, 60.3%; in the assay with SNB-19 CNS, 47.1%; in the assay on U251 CNS, 31.8%; in the assay on PC-3 prostate, 48.4%. Also, the growth is 81.7% in the assay on SK-MEL-5 melanoma, 88.9% in the assay with UACC-62 melanoma, 47.5% in the assay with LOX IMVI melanoma and 103% in the assay on SK-MEL-28 melanoma.

On to `COc1cc(Nc2ccnc(N3CCN(c4ccnc5cc(Cl)ccc45)CC3)n2)cc(OC)c1`, for which the growth with HCT-15 colon is 9.9% (active); in the assay on HT29 colon, -15.1% (active); in the assay with SNB-75 CNS, -13.9% (active); in the assay on SNB-19 CNS it was 39.1%; in the assay with U251 CNS, 12.6%; in the assay with PC-3 prostate, 3.31% (active). Moreover, the growth was -55.2% (active) in the assay with SK-MEL-5 melanoma, -21.6% (active) with UACC-62 melanoma, 3.24% (active) in the assay on LOX IMVI melanoma and 11.9% in the assay on SK-MEL-28 melanoma.

For the compound `CCOC(=O)[C@@H](Cc1ccccc1)NC(=O)c1[nH]c2ccc(Cl)cc2c(=O)c1C`, the growth was 40.7% in the assay on HCT-15 colon; 91.7% in the assay with HT29 colon; 95.9% with SNB-75 CNS; 94.3% with SNB-19 CNS; 71.7% in the assay with U251 CNS; 80.7% in the assay on PC-3 prostate. In addition, the growth in the assay with SK-MEL-5 melanoma is 81.6%; in the assay with UACC-62 melanoma, 86.6%; in the assay with LOX IMVI melanoma, 95.8%; in the assay on SK-MEL-28 melanoma, 104%.

Turning to `C(=C\c1nc2ccccc2s1)/c1ccc(N2CCOCC2)s1`, the growth in the assay on HCT-15 colon was 48.3%; in the assay on HT29 colon, 45.1%; with SNB-75 CNS, 99.6%; with SNB-19 CNS, 95.2%; in the assay with U251 CNS, 67.6%; with PC-3 prostate, 53.4%. Besides, the growth is 61.1% with SK-MEL-5 melanoma, 30.8% in the assay on UACC-62 melanoma, 56.8% in the assay with LOX IMVI melanoma and 113% in the assay with SK-MEL-28 melanoma.

For `CNC(=O)c1cc(Oc2ccc(NC(=O)Nc3ccc(Cl)c(OC4CCCCC4)c3)c(F)c2)ccn1`, the growth is 37.7% in the assay on HCT-15 colon; 48.1% with HT29 colon; 51.5% with SNB-75 CNS; 41.2% with SNB-19 CNS; 38.8% in the assay with U251 CNS; 16.6% in the assay on PC-3 prostate. Besides, the growth in the assay with SK-MEL-5 melanoma was 15.6%; in the assay on UACC-62 melanoma, 32.2%; in the assay with LOX IMVI melanoma it was 42.3%; with SK-MEL-28 melanoma, 75.4%.

In the case of `CCOC(=O)c1c(C(F)(F)F)n([O-])c2ccc(OC)cc2[n+]1=O`, the growth in the assay on HCT-15 colon is 23.7%; in the assay on HT29 colon, 48.1%; in the assay with SNB-75 CNS it was 11.8%; with SNB-19 CNS, 25.8%; in the assay with U251 CNS it was 26.6%; in the assay with PC-3 prostate, -3.79% (active). Further, the growth is -29.4% (active) in the assay with SK-MEL-5 melanoma, 22.8% in the assay on UACC-62 melanoma, 31.2% in the assay with LOX IMVI melanoma and 60.8% in the assay on SK-MEL-28 melanoma.

Take `O=[N+]([O-])c1ccc2c(c1)Cc1cc(I)ccc1-2`: the growth with HCT-15 colon is 108%; with HT29 colon, 91.6%; in the assay with SNB-75 CNS it was 106%; in the assay on SNB-19 CNS it was 109%; in the assay on U251 CNS, 96%; with PC-3 prostate, 101%. The growth in the assay with SK-MEL-5 melanoma is 97.1%; in the assay on UACC-62 melanoma, 108%; with LOX IMVI melanoma, 116%; in the assay on SK-MEL-28 melanoma, 111%.

For the compound `COC(=O)CCCCCCCCC(C)c1ccc(C(C)=O)cc1` (stereo not given), the growth is 103% with HCT-15 colon; 101% in the assay on HT29 colon; 122% in the assay with SNB-75 CNS; 110% in the assay with SNB-19 CNS; 107% in the assay with U251 CNS; 106% in the assay with PC-3 prostate. Besides, the growth in the assay on SK-MEL-5 melanoma was 111%; in the assay on UACC-62 melanoma it was 116%; in the assay with LOX IMVI melanoma, 98.2%; in the assay on SK-MEL-28 melanoma, 130%.

As to `COc1cc(-c2cc(-c3ccc(C)cc3)nc3nc(N)[nH]c(=O)c23)ccc1Oc1ccnc2cc(Cl)ccc12`, the growth in the assay on HCT-15 colon is 88.7%; in the assay on HT29 colon, 84.6%; with SNB-75 CNS, 67.5%; in the assay with SNB-19 CNS, 74.3%; with U251 CNS, 81%; with PC-3 prostate, 70.5%. In addition, the growth in the assay with SK-MEL-5 melanoma was 84%; in the assay on UACC-62 melanoma it was 86.9%; in the assay with LOX IMVI melanoma, 86.3%; with SK-MEL-28 melanoma, 88.3%.
